Experimental data as given in PubChem BioAssay.
Activity calls are given as the source filed them. Rule as the data show it, unless noted: active = response above about 15%; inactive = the rest.

Key:
[1] = inhibitors of CD8+ T cell-vesicle binding, pilot screen, LFA-1/ICAM-1 modulator project, MLPCN validation set, flow cytometry (AID 2523;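 active = response below a set limit, under 55% cells CD8-positive and vesicle-bound, and CD8 cells' 90th-percentile brightness under 279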;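 as to vesicle binding response: mean PE anti-B7-1 fluorescence of CD8+ cells relative to row control; 100% = QL9-loaded vesicles with DMSO vehicle in the same plate row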); settings: 2C mouse CD8+ T cells, at 7 µM, stronger effect = lower value; double positive events: measured here: CD8+/vesicle+ event percentage
[2] = biological target: Integrin beta-1 (Homo sapiens) + Integrin alpha-4 (Homo sapiens) (UniProt P13612+P05556); experiment: inhibition of HUTS-21 binding to VLA-4, pilot screen, VLA-4 allosteric modulator project, U937 cells, HUTS-21 mAb, flow cytometry, validation set (AID 2674;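 active = inhibition above 50%, about 3 SD of the validation set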;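 also: antibody binding induced by the VLA-4 ligand LDV present at three times its Kd; 0% = LDV ligand with antibody and no compound and 100% = antibody without LDV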); settings: HUTS-21 LIBS mAb binding, at 6.7 µM, stronger effect = higher value, binding induced by LDV ligand
[3] = superoxide lowering in aged yeast cells, pilot screen, validation compound set (AID 2706;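 active = superoxide response below 65% of plate, a cut near 3 SD across the whole screen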;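 also: yeast exposed to compound for one week at 30 degrees C before staining; 100% = mean of all compound wells on the same plate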); settings: S. cerevisiae aging, superoxide DHE fluorescence; at 10 µM, stronger effect = lower value
[4] = biological target: Beta-adrenergic receptor kinase 1 (Homo sapiens) (UniProt P25098); experiment: GRK2 binders displacing RNA aptamer, biochemical, validation, human GRK2, bead flow cytometry (AID 488806;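 active = aptamer binding inhibition above 30%, about 3 SD of noise from non-fluorescent compounds; inactive = inhibition at or below 30%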); settings: bead-bound GRK2, FAM-aptamer displacement, at 10 µM, stronger effect = higher value
[5] = biological target: Beta-2 adrenergic receptor (Homo sapiens) (UniProt P07550); experiment: beta2AR agonists driving receptor internalization, pilot screen, cell-based, FAP fluorogen, flow cytometry, validation set (AID 504459;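 active = percent response above 42, roughly 3 SD of non-fluorescent test compounds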;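 also: agonist-driven loss of surface beta2AR via internalization measured by FAP dye flow cytometry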); settings: Am2.2-beta2AR cells, FAP surface receptor flow cytometry; at 10 µM; stronger effect = higher value
[6] = biological target: AP-2 complex subunit beta (Homo sapiens) (UniProt P63010); experiment: inhibitors of arrestin peptide binding to AP2, pilot screen, biochemical, validation set, GST-AP2 beads, flow cytometry (AID 504541;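 active = inhibition above 54%, about 3 SD of non-fluorescent compounds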;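 also: AP2 carries R879A mutation and is captured from E. coli lysate; bead-bound FITC arrestin peptide fluorescence measuring arrestin peptide binding to AP2; 0% = DMSO wells and 100% = excess unlabeled arrestin peptide control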); settings: FITC arrestin peptide, at 10 µM, stronger effect = higher value, AP2 beta2 appendage fragment, R879A mutant
[7] = yeast V-ATPase proton transport modulators, S. cerevisiae, pHLuorin, HTS validation (AID 504600);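 also: plate controls were DMSO for no effect and reference compound for full effect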; settings: S. cerevisiae pHLuorin cytosolic pH, at 10 µM, stronger effect = higher value
[8] = test system: anti-desmoglein-3 scFv antibody binding to human DSG3; experiment: inhibitors of anti-DSG3 scFv binding to DSG3, pilot screen, biochemical, validation compound set, bead-based, flow cytometry (AID 588368;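 active = binding below the plate cutoff, the plate median minus 3 SD, with a reading above zero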;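 also: signal is the median channel fluorescence of bead-bound GFP antibody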); settings: Protein G beads, DSG3-Fc, scFv-GFP binding, at 10 µM, stronger effect = lower value
[9] = inhibitors of fungal efflux pumps CDR1, CDR2, MDR1, pilot screen, validation compound set, multiplex, phenotypic (AID 588506;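 active = efflux inhibition above 0.42, the validation set average plus 4 SD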;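 also: Nile Red retained in cells so higher fluorescence means more efflux inhibition; 0 = negative control wells and 1 = enniatin B 25 µM full block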); settings: S. cerevisiae pump-expressing triplex, Nile Red efflux flow cytometry; at 10 µM; stronger effect = higher value; the pumps come from Candida albicans
[10] = biological target: ATP-binding cassette sub-family B member 6 (Homo sapiens) (UniProt Q9NP58); experiment: ABCB6 transporter inhibitors, pilot screen, K562-ABCB6 cells, flow cytometry, validation set (AID 588550;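 active = inhibition above the screen-wide mean plus 3 SD, about 51%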;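 also: 0% = DMSO wells and 100% = benzethonium chloride 70 µM positive control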); settings: K562-ABCB6 porphyrin accumulation, 1 h, at 10 µM, stronger effect = higher value
[11] = promoters of myeloid differentiation in arrested cells, primary screen, cell-based, GFP/MAC1 double positive, flow cytometry, validation set (AID 588685;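 active = differentiation response of at least 50%, scaled between solvent and reference control, from cells with both markers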;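 also: compound exposure lasts four days before antibody staining and flow analysis; 0% = DMSO wells and 100% = 5 µM fulvestrant positive control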); settings: ER-HoxA9 marrow cells, stronger effect = higher value, normalized: vehicle 0, fulvestrant 100

Sequence of ATP-binding cassette sub-family B member 6 (Homo sapiens) (Q9NP58 whole entry, looked up): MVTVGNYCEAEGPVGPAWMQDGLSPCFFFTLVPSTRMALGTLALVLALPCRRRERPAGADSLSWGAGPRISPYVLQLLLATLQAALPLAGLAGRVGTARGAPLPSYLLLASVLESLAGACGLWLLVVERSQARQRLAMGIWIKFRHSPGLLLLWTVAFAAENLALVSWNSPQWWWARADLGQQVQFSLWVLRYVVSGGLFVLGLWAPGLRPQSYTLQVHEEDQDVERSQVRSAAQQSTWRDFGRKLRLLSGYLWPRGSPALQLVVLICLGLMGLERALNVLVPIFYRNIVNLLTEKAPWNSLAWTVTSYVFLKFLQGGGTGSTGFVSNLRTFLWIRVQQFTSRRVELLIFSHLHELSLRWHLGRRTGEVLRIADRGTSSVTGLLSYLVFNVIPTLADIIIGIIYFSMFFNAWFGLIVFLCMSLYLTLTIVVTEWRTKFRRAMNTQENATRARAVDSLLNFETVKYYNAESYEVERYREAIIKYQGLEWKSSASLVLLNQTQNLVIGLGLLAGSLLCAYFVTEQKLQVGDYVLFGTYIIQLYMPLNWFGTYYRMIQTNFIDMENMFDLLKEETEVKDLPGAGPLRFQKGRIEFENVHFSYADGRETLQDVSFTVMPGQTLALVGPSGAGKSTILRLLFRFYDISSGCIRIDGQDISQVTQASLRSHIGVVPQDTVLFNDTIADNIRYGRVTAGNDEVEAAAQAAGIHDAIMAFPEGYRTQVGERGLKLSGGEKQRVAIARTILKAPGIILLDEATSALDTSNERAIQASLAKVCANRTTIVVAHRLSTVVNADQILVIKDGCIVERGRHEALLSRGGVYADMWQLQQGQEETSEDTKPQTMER
Sequence of Integrin beta-1 (Homo sapiens) + Integrin alpha-4 (Homo sapiens) (P05556 whole entry, looked up): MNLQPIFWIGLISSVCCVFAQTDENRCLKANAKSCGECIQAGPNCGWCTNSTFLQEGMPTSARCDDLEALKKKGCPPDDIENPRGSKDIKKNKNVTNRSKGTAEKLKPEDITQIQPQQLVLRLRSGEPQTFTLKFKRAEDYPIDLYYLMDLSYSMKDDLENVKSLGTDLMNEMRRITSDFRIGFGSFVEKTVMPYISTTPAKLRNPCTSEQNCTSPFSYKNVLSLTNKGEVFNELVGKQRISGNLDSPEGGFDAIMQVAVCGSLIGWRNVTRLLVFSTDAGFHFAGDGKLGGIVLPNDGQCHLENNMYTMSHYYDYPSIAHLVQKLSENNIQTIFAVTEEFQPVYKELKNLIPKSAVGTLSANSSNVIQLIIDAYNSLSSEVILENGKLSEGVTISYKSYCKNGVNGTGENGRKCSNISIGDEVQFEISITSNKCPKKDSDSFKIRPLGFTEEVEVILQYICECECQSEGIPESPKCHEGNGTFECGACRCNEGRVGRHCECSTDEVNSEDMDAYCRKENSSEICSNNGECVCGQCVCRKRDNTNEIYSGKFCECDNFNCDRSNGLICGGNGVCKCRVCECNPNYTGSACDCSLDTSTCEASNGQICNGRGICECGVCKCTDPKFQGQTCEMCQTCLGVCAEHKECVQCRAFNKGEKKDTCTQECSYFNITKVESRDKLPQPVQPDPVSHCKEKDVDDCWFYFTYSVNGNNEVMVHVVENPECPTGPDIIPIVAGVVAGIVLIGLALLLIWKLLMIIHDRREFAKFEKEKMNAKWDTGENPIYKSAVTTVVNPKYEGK
Sequence of Integrin beta-1 (Homo sapiens) + Integrin alpha-4 (Homo sapiens) (P13612 whole entry, looked up): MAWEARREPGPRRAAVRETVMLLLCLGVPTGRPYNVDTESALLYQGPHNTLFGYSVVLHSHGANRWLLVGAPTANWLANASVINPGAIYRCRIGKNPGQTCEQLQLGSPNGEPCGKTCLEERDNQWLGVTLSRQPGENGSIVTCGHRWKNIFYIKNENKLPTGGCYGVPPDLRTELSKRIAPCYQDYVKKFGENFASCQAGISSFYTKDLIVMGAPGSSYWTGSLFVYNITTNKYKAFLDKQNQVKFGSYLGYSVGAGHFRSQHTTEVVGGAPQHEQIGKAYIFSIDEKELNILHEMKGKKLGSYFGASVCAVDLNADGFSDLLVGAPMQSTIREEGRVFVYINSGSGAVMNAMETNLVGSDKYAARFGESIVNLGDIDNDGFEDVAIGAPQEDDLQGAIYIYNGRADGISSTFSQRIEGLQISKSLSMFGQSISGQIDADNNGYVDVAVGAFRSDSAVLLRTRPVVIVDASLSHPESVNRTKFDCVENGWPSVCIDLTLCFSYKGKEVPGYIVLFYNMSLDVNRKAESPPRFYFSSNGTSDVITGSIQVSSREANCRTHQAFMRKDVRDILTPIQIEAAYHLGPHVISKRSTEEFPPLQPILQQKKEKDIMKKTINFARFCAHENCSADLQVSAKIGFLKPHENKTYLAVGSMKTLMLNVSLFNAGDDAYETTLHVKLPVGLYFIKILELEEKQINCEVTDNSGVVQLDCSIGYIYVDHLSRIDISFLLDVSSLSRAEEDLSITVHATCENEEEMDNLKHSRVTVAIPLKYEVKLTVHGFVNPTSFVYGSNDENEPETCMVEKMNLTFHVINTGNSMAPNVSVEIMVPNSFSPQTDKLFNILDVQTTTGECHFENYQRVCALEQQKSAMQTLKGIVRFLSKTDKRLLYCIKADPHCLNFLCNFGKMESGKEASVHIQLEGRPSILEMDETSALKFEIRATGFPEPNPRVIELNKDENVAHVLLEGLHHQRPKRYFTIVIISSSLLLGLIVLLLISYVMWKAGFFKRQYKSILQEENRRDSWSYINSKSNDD
Sequence of Beta-2 adrenergic receptor (Homo sapiens) (P07550 whole entry, looked up): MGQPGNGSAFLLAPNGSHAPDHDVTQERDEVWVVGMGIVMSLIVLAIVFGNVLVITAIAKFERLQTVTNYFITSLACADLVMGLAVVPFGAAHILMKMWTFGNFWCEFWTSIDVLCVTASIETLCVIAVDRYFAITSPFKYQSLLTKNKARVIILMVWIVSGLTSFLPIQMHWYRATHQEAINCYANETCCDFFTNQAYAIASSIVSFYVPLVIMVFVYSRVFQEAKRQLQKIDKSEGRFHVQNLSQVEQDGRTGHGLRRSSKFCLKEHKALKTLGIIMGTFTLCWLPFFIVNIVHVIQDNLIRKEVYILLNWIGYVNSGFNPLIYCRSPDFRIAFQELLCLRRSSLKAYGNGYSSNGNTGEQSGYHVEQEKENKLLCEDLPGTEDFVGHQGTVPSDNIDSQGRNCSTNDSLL
Sequence of Beta-adrenergic receptor kinase 1 (Homo sapiens) (P25098 whole entry, looked up): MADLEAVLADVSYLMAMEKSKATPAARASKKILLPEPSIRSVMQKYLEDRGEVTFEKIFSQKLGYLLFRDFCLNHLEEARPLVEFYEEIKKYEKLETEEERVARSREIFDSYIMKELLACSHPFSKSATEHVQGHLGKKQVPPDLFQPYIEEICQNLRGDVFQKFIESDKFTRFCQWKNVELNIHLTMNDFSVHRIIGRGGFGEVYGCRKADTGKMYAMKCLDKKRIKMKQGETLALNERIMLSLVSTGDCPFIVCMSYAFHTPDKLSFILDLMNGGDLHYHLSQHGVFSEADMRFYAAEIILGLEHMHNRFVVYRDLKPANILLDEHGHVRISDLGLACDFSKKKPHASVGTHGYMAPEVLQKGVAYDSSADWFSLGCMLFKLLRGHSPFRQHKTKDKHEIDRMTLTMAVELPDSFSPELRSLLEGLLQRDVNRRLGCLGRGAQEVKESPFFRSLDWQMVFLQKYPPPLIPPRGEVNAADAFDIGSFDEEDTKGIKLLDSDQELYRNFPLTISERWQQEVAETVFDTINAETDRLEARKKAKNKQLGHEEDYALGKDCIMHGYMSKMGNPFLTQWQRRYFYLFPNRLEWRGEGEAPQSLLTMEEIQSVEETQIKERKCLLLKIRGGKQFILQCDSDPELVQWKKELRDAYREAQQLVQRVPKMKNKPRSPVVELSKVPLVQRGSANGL
Sequence of AP-2 complex subunit beta (Homo sapiens) (P63010 whole entry, looked up, the tested form may be a part, one chain of several): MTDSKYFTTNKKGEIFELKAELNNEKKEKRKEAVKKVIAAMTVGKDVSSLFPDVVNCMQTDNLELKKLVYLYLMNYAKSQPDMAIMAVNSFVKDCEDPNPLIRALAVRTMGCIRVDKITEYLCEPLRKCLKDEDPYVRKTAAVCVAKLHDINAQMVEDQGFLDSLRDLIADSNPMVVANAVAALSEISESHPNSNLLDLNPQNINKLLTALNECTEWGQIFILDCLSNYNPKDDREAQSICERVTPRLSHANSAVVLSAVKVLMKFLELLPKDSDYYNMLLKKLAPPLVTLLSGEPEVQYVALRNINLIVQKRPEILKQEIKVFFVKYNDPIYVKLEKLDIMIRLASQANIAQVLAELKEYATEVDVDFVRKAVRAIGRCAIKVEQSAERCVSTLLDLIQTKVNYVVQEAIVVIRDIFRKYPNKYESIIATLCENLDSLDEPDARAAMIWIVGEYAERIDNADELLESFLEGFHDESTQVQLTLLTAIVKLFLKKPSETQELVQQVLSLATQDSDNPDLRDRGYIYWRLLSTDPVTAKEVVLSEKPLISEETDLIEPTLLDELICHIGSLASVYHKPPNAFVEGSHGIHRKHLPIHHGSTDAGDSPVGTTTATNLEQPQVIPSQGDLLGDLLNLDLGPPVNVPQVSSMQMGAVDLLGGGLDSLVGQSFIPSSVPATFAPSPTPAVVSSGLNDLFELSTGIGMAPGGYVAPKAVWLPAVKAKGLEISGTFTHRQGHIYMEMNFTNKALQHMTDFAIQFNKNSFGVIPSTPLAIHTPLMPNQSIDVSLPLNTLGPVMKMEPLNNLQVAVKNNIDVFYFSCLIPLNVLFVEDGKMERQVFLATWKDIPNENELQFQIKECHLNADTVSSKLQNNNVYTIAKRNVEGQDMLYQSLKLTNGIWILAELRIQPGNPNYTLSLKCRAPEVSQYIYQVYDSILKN

CC(=O)c1cn(C)c(=O)[nH]c1=O
active: response [5] 72.3%
60.8%: double positive events [1]
inactive: vesicle binding response [1] 243% | inhibition [2] -7.25% | superoxide response (% of plate) [3] 103% | aptamer binding inhibition [4] 3% | inhibition [6] -5.48% | response [7] 0.64% | binding (% of control) [8] 107% | efflux inhibition (fraction of control) [9] -0.24 | inhibition [10] 2% | differentiation response [11] -8.8%

CCc1cccc(OC2OC(CO)C(O)C(O)C2NC(C)=O)c1 (stereo unspecified)
inactive: vesicle binding response [1] 308% | inhibition [2] -5.38% | superoxide response (% of plate) [3] 98.7% | aptamer binding inhibition [4] 1% | response [5] -16.8% | inhibition [6] -1.83% | response [7] 4.31% | binding (% of control) [8] 103% | efflux inhibition (fraction of control) [9] -0.13 | inhibition [10] 7% | differentiation response [11] 0.92%
69.6%: double positive events [1]

CN(C)CCOc1ccccc1Cc1ccccc1
69.2%: double positive events [1]
inactive: vesicle binding response [1] 210% | inhibition [2] 23.6% | superoxide response (% of plate) [3] 85.8% | aptamer binding inhibition [4] 4% | response [5] -20.2% | inhibition [6] -8.22% | response [7] -1.1% | binding (% of control) [8] 104% | efflux inhibition (fraction of control) [9] -0.13 | inhibition [10] 14% | differentiation response [11] -1.05%

Cc1nc2ccccc2c(=O)n1N
active: differentiation response [11] 58.4%
64.8%: double positive events [1]
inactive: vesicle binding response [1] 160% | inhibition [2] 5.03% | superoxide response (% of plate) [3] 95.7% | aptamer binding inhibition [4] -1% | response [5] -0.52% | inhibition [6] -8.13% | response [7] -5.43% | binding (% of control) [8] 106% | efflux inhibition (fraction of control) [9] 0.15 | inhibition [10] 6%

CC(=O)O[C@]1(C(C)=O)CC[C@H]2[C@@H]3C=C(C)C4=CC(=O)CC[C@]4(C)[C@H]3CC[C@@]21C
65.3%: double positive events [1]
inactive: vesicle binding response [1] 252% | inhibition [2] -0.27% | superoxide response (% of plate) [3] 95.9% | aptamer binding inhibition [4] 3% | response [5] -24.4% | inhibition [6] 1.74% | response [7] -0.81% | binding (% of control) [8] 101% | efflux inhibition (fraction of control) [9] 0.29 | inhibition [10] -2% | differentiation response [11] 7.82%

COc1cccc(OC)c1C(=O)NCCSC1CCCCC1
61.3%: double positive events [1]
inactive: vesicle binding response [1] 68.6% | inhibition [2] 1.59% | superoxide response (% of plate) [3] 85.2% | aptamer binding inhibition [4] 1% | response [5] 0.14% | inhibition [6] -3.95% | response [7] -0.98% | binding (% of control) [8] 104% | efflux inhibition (fraction of control) [9] -0.25 | inhibition [10] -5% | differentiation response [11] -16.3%

CCc1cccc2c1NC1(CCCC1)CC2C (stereo unspecified)
active: response [5] 45.9%
inactive: vesicle binding response [1] 185% | inhibition [2] -16.8% | superoxide response (% of plate) [3] 96.3% | aptamer binding inhibition [4] 4% | inhibition [6] -1.05% | response [7] 1.08% | binding (% of control) [8] 97.6% | efflux inhibition (fraction of control) [9] -0.06 | inhibition [10] -41% | differentiation response [11] 10.4%
58.5%: double positive events [1]

O=C(NCc1ccccc1Cl)NC(=O)c1ccccc1
62%: double positive events [1]
inactive: vesicle binding response [1] 221% | inhibition [2] 6.46% | superoxide response (% of plate) [3] 115% | aptamer binding inhibition [4] 4% | response [5] 0.79% | inhibition [6] 8.1% | response [7] -5.42% | binding (% of control) [8] 98.7% | efflux inhibition (fraction of control) [9] 0.19 | inhibition [10] 7% | differentiation response [11] 1.64%

O=C(/C=C/c1ccco1)NCc1ccc2c(c1)OCO2
inactive: vesicle binding response [1] 260% | inhibition [2] -3.16% | superoxide response (% of plate) [3] 101% | aptamer binding inhibition [4] 0% | response [5] -2.38% | inhibition [6] -3% | response [7] 1.08% | binding (% of control) [8] 94.7% | efflux inhibition (fraction of control) [9] 0.19 | inhibition [10] 8% | differentiation response [11] -10.4%
63%: double positive events [1]

COc1cc(/C=C(\C#N)C(=O)N2CCc3ccccc32)ccc1O
64.1%: double positive events [1]
inactive: vesicle binding response [1] 273% | inhibition [2] -88.6% | superoxide response (% of plate) [3] 98.9% | aptamer binding inhibition [4] -1% | response [5] 0.72% | inhibition [6] -7.55% | response [7] 1.46% | binding (% of control) [8] 105% | efflux inhibition (fraction of control) [9] 0.19 | inhibition [10] -41% | differentiation response [11] 2.46%

C=C(C)COc1ccc(-c2nc(N)ncc2-c2ccc(OC)cc2)c(O)c1
inactive: vesicle binding response [1] 43.9% | inhibition [2] 20.3% | superoxide response (% of plate) [3] 111% | aptamer binding inhibition [4] 1% | response [5] -10.8% | inhibition [6] -4.84% | response [7] 1.42% | binding (% of control) [8] 92% | efflux inhibition (fraction of control) [9] -0.45 | inhibition [10] 4% | differentiation response [11] -9.53%
55.6%: double positive events [1]

COc1ccc(CCN=C(N)C(C)c2ccccc2)cc1OC (stereo unspecified)
inactive: vesicle binding response [1] 238% | inhibition [2] 5.69% | superoxide response (% of plate) [3] 93.8% | aptamer binding inhibition [4] 4% | response [5] -11.2% | inhibition [6] -6.07% | response [7] -1.3% | binding (% of control) [8] 97.3% | efflux inhibition (fraction of control) [9] -0.04 | inhibition [10] 5% | differentiation response [11] 7.82%
62.6%: double positive events [1]

Nc1cccc2nc3ccccc3cc12
60.9%: double positive events [1]
inactive: vesicle binding response [1] 235% | inhibition [2] 9.1% | superoxide response (% of plate) [3] 113% | aptamer binding inhibition [4] 3% | response [5] 2.19% | inhibition [6] 2.41% | response [7] -17.4% | binding (% of control) [8] 102% | efflux inhibition (fraction of control) [9] -0.04 | inhibition [10] 2% | differentiation response [11] -6.96%
